# Laboratory results reported in paper PMC5540273 (PLoS ONE, 2017).
# Test system: CLK4
# Settings: concentration: 1 μM, replicates: in singlicate; n = 1
# 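Further: KINOMEscan kinase panel screen.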
row,SMILES,%Inh [%]
1,COc1ccc(Nc2nccc(N3CCC(NC(=O)c4cc5ccccc5s4)C3)n2)cc1 (stereo not drawn) [GSK1379738],0
2,Cc1ccc(-c2nc(Nc3ccncc3)c3ccccc3n2)s1 [GSK189015],28
3,Cn1cncc1C(=O)NC1CCN(c2ccnc(Nc3ccc(F)cc3)n2)C1 (stereo not drawn) [GSK1379717],0
4,COc1ccc(Nc2nccc(N3CCC(NC(=O)C(C)c4ccc(Cl)cc4)C3)n2)cc1 (stereo not drawn) [GSK1379735],8
5,COc1nccc(-c2c(-c3ccc(F)cc3)ncn2CCCN2CCOCC2)n1 [SB-282852],5
6,Cc1ccccc1Cn1ccn2c(=O)cc(N3CCOCC3)nc12 [GSK2269905],30
7,CS(=O)(=O)CCNCc1nc(-c2ccc3ncnc(Nc4ccc5c(cnn5Cc5ccccc5)c4)c3c2)cs1.Cl.Cl [GW569716],5
8,O=C1NC(=O)C(c2ccc(Cl)cc2)=C1Nc1ccc(O)cc1 [SB-340867],29
9,Cc1cccc2c(-c3ccncn3)c(-c3ccc(F)cc3)nn12 [GW515532],22
10,Cn1cncc1-c1cc2c(Nc3ccc(OCc4ccccc4)cc3)ncnc2cn1 [GW281179],14
11,CCn1c(-c2ccccc2)nc2cnccc21 [SB-733416],3
12,Nc1ncnc2occ(-c3ccc4c(c3)CCN4C(=O)Cc3cc(F)ccc3F)c12 [GSK2645446],0
13,c1ccc(-c2ccnc3[nH]ccc23)cc1 [SB-693578],5
14,O=C(Nc1n[nH]c2cc(-c3ccsc3)ccc12)C1CC1 [SB-732932],7
15,COc1ccc(Nc2nccc(NCCNC(=O)Nc3cc(C)ccc3C)n2)cc1 [GSK1379899],57
16,Cc1ccc(NC(=O)Nc2ccccc2F)cc1-c1ccc(C(=O)Nc2ccncc2)cc1 [GSK1398477],40
17,Cl.Cl.Cl.N#Cc1ccc(CCNc2nccc(-c3cccc(CN4CCNCC4)c3)n2)cc1 [GSK2137462],15
18,O=C1NC(=O)C(c2ccc(Cl)cc2)=C1Nc1cccc(Cl)c1 [SB-317651],16

row,SMILES,%Inh [%]
1,Cc1ccccc1-c1cc(-c2c[nH]nc2-c2ccccn2)ccn1 [GW680061],15
2,Fc1ccc(-c2nc3n(c2-c2ccncc2)CCS3)cc1 [GI98581],9
3,CC(C)c1ccc(O)cc1Nc1ccnc2ccc(C(F)(F)F)cc12 [GW482059],32
4,CC(=O)c1cccc(NC(=O)NC2CCN(c3ccnc(Nc4ccc(F)cc4)n3)C2)c1 (stereo not drawn) [GSK1379710],0
5,Cc1nccc(-c2c(-c3ccc(F)cc3)ncn2CCCN2CCOCC2)n1.Cl [SB-282975],0
6,O=C(Nc1n[nH]c2nc(-c3ccco3)c(Br)cc12)C1CCN(Cc2ccccc2)C1.O=C(O)[C@H](O)[C@@H](O)C(=O)O (stereo not drawn) [SB-742034],7
7,O=c1cc(N2CCOCC2)nc2n(Cc3cccc(Cl)c3Cl)c3ccccc3n12 [GSK2299009],8
8,Cn1cnc2c(N)ncnc21 [SKF-97623],0
9,CNCc1ccc2nc(NC(=O)c3ccc(C(C)(C)C)cc3)cn2c1,3
10,COc1ccc(CSc2nnc(-c3ccc4nccn4c3)o2)cc1C(F)(F)F,90.3
11,O=C(Nc1n[nH]c2nc(-c3cccs3)c(Br)cc12)C1CCCC1 [SB-743341],12
12,Nc1nccc(-c2c(-c3ccc(F)cc3)ncn2C2CCN(Cc3ccccc3)CC2)n1 [SB-219980],0
13,Cc1ccc(NC(=O)Nc2ccc(Cl)c(C(F)(F)F)c2)cc1-c1ccc(C(=O)Nc2ccncc2)cc1 [GSK1398470],24
14,COc1ccc(CSc2nnc(-c3ccc4c(c3)CCO4)o2)cc1,81
15,NS(=O)(=O)c1cccc(N/C=C2\C(=O)Nc3ccc(S(=O)(=O)Cc4c(Cl)cccc4Cl)cc32)c1 [GSK398099],0
16,CNc1nc(-c2ccc3c(N)n[nH]c3c2)cc(N2C[C@@H](C(=O)NC3CCCCC3)OC[C@H]2C)n1 [GSK2375584],20
17,CS(=O)(=O)Cc1ccc(Nc2nccc(-c3c(-c4cccc(NC(=O)C5CCCCC5)c4)nn4ncccc34)n2)cc1 [GSK350559],0
18,COC(=O)c1cccc(NC(=O)NC2CCN(c3ccnc(Nc4ccc(OC)cc4)n3)C2)c1 (stereo not drawn) [GSK1379746],24

# Test system: CSF1R-autoinhibited
# Settings: concentration: 1 μM, replicates: in singlicate; n = 1
row,SMILES,%Inh [%]
1,COc1ccc(Nc2nccc(N3CCC(NC(=O)c4cc5ccccc5s4)C3)n2)cc1 (stereo not drawn) [GSK1379738],0
2,Cc1ccc(-c2nc(Nc3ccncc3)c3ccccc3n2)s1 [GSK189015],0
3,Cn1cncc1C(=O)NC1CCN(c2ccnc(Nc3ccc(F)cc3)n2)C1 (stereo not drawn) [GSK1379717],0
4,COc1ccc(Nc2nccc(N3CCC(NC(=O)C(C)c4ccc(Cl)cc4)C3)n2)cc1 (stereo not drawn) [GSK1379735],8
5,COc1nccc(-c2c(-c3ccc(F)cc3)ncn2CCCN2CCOCC2)n1 [SB-282852],41
6,Cc1ccccc1Cn1ccn2c(=O)cc(N3CCOCC3)nc12 [GSK2269905],0
7,CS(=O)(=O)CCNCc1nc(-c2ccc3ncnc(Nc4ccc5c(cnn5Cc5ccccc5)c4)c3c2)cs1.Cl.Cl [GW569716],39
8,O=C1NC(=O)C(c2ccc(Cl)cc2)=C1Nc1ccc(O)cc1 [SB-340867],0
9,Cc1cccc2c(-c3ccncn3)c(-c3ccc(F)cc3)nn12 [GW515532],0
10,Cn1cncc1-c1cc2c(Nc3ccc(OCc4ccccc4)cc3)ncnc2cn1 [GW281179],0
11,CCn1c(-c2ccccc2)nc2cnccc21 [SB-733416],0
12,Nc1ncnc2occ(-c3ccc4c(c3)CCN4C(=O)Cc3cc(F)ccc3F)c12 [GSK2645446],0
13,c1ccc(-c2ccnc3[nH]ccc23)cc1 [SB-693578],47
14,O=C(Nc1n[nH]c2cc(-c3ccsc3)ccc12)C1CC1 [SB-732932],16
15,COc1ccc(Nc2nccc(NCCNC(=O)Nc3cc(C)ccc3C)n2)cc1 [GSK1379899],0
16,Cc1ccc(NC(=O)Nc2ccccc2F)cc1-c1ccc(C(=O)Nc2ccncc2)cc1 [GSK1398477],0
17,Cl.Cl.Cl.N#Cc1ccc(CCNc2nccc(-c3cccc(CN4CCNCC4)c3)n2)cc1 [GSK2137462],0
18,O=C1NC(=O)C(c2ccc(Cl)cc2)=C1Nc1cccc(Cl)c1 [SB-317651],6

row,SMILES,%Inh [%]
1,Cc1ccccc1-c1cc(-c2c[nH]nc2-c2ccccn2)ccn1 [GW680061],10
2,Fc1ccc(-c2nc3n(c2-c2ccncc2)CCS3)cc1 [GI98581],0
3,CC(C)c1ccc(O)cc1Nc1ccnc2ccc(C(F)(F)F)cc12 [GW482059],0
4,CC(=O)c1cccc(NC(=O)NC2CCN(c3ccnc(Nc4ccc(F)cc4)n3)C2)c1 (stereo not drawn) [GSK1379710],33
5,Cc1nccc(-c2c(-c3ccc(F)cc3)ncn2CCCN2CCOCC2)n1.Cl [SB-282975],0
6,O=C(Nc1n[nH]c2nc(-c3ccco3)c(Br)cc12)C1CCN(Cc2ccccc2)C1.O=C(O)[C@H](O)[C@@H](O)C(=O)O (stereo not drawn) [SB-742034],0
7,O=c1cc(N2CCOCC2)nc2n(Cc3cccc(Cl)c3Cl)c3ccccc3n12 [GSK2299009],0
8,Cn1cnc2c(N)ncnc21 [SKF-97623],41
9,CNCc1ccc2nc(NC(=O)c3ccc(C(C)(C)C)cc3)cn2c1,2
10,COc1ccc(CSc2nnc(-c3ccc4nccn4c3)o2)cc1C(F)(F)F,6
11,O=C(Nc1n[nH]c2nc(-c3cccs3)c(Br)cc12)C1CCCC1 [SB-743341],0
12,Nc1nccc(-c2c(-c3ccc(F)cc3)ncn2C2CCN(Cc3ccccc3)CC2)n1 [SB-219980],15
13,Cc1ccc(NC(=O)Nc2ccc(Cl)c(C(F)(F)F)c2)cc1-c1ccc(C(=O)Nc2ccncc2)cc1 [GSK1398470],0
14,COc1ccc(CSc2nnc(-c3ccc4c(c3)CCO4)o2)cc1,10
15,NS(=O)(=O)c1cccc(N/C=C2\C(=O)Nc3ccc(S(=O)(=O)Cc4c(Cl)cccc4Cl)cc32)c1 [GSK398099],0
16,CNc1nc(-c2ccc3c(N)n[nH]c3c2)cc(N2C[C@@H](C(=O)NC3CCCCC3)OC[C@H]2C)n1 [GSK2375584],37
17,CS(=O)(=O)Cc1ccc(Nc2nccc(-c3c(-c4cccc(NC(=O)C5CCCCC5)c4)nn4ncccc34)n2)cc1 [GSK350559],35
18,COC(=O)c1cccc(NC(=O)NC2CCN(c3ccnc(Nc4ccc(OC)cc4)n3)C2)c1 (stereo not drawn) [GSK1379746],28
